{"source": "PubChem BioAssay (NCI)", "note": "This is part of a sample that, as a whole, favours compounds with a hit. Of some 83,000 tested, about 20% had one in any assay.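 How to read the values: 0–100, growth inhibition (40 = 60% inhibited); 0, no net growth; -100 to 0, cell death (-40 = 40% of starting cells died; -100 = all dead).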 Unmarked numbers belong to inactive results. Calls of active or inactive are those of the source."}
{"system": "NCI-H23 lung", "test": "NCI-60 one-dose screen, 48 h (100 = growth as untreated, 0 = no growth, -100 = all killed)", "conditions": "10 µM unless noted", "method": "Growth inhibition of the NCI-H23 human Non-Small Cell Lung tumor cell line is measured as a screen for anti-cancer activity. Cells are grown in 96 well plates and exposed to the test compound for 48 hours. Compounds are tested at a single concentration, which is 10^-5 M for most compounds. The reported endpoint is percent growth (GI% or GIPRCNT), where numbers from 0 - 100% represent growth inhibition, and numbers from -100% - 0 represent cell death. For example, a value of 40 represents 60% growth inhibition. A value of 0 means no net growth occurred over the course of the experiment. A value of -40 indicates 40% of cells at the beginning of the experiment died by the end of the experiment. A value of -100 means all cells are dead at the end of the experiment.\nNCI-60 Human Tumor Cell Lines Screen was performed using the standard one-dose NCI protocol, which is described in more detail at https://dtp.cancer.gov/discovery_development/nci-60/default.htm.\nCompounds with GIPRCNT values below 10 were considered active. Activity score was based on GIPRCNT using the following formula: […]\nScore is 0 for GIPRCNT values of 100 or above, 50 for GIPRCNT values of 0, and 100 for GIPRCNT values of -100."}
{"smiles": "O=C(NCCNc1nccc(-c2c(-c3cccc(O)c3)nc3sccn23)n1)c1ccccc1O", "growth": "57.4%"}
{"smiles": "CCN1CCN(Cc2ccc(NC(=O)Nc3cccc(-n4ccc5c(NC(=O)c6ccccc6)nccc54)c3)cc2C(F)(F)F)CC1", "growth": "92.4%"}
{"smiles": "CC(CN(C)C)CN1c2ccccc2CCc2ccccc21", "note": "(stereo not given)", "growth": "83.3%"}
{"smiles": "COc1ccc(SC2c3ccc(O)cc3Oc3nc(N)c(C#N)c(N)c32)cc1", "note": "(stereo not given)", "growth": "93.3%"}
{"smiles": "C[C@@H]1CC2C3C[C@H](F)C4=CC(=O)C=C[C@]4(C)[C@@]3(F)[C@@H](O)C[C@]2(C)[C@@]1(O)C(=O)CO", "note": "(stereo not given in full)", "growth": "105%"}
{"smiles": "O=c1cc(Cl)[nH]c(=O)[nH]1", "growth": "98.9%"}
{"smiles": "CC(=O)c1ccc2c(c1)C1C=CCC1[C@H](c1cc3c(cc1Br)OCO3)N2", "note": "(stereo not given in full)", "growth": "27.1%"}
{"smiles": "O=C(Nc1ccccc1F)Nc1ccccc1Cl", "growth": "77.5%"}
{"smiles": "CCCCCn1ncc(-c2c(O)c(O)cc3c(O)c(-c4c(C)cc5c(-c6cnn(CCCCC)n6)c(O)c(O)cc5c4O)c(C)cc23)n1", "growth": "-15.1% (active)"}
{"smiles": "Nc1nc(=S)ss1", "growth": "98.7%"}
{"smiles": "COc1cccc(-c2nc3sccn3c2-c2ccnc(NCCNC(=O)Nc3cccc(C(F)(F)F)c3)n2)c1", "growth": "83.8%"}
{"smiles": "COc1cc(/C=C/C(=O)c2c(C)n([O-])c3cc(C)c(C)cc3[n+]2=O)cc(OC)c1OC", "growth": "72.7%"}
{"smiles": "O=C1OC(N(Cc2ccc(Cl)cc2)c2ccccc2)c2ccccc21", "note": "(stereo not given)", "growth": "99.7%"}
{"smiles": "O=C1c2ccccc2C(=O)c2c(NCCN=Cc3c(O)ccc4ccccc34)cccc21", "growth": "92.9%"}
{"smiles": "COc1cc(Nc2ncccc2C(=O)Nc2nc3ccc(F)cc3s2)cc(OC)c1OC", "growth": "55.8%"}
{"smiles": "N#CC(C#N)=C(C#N)c1c[nH]c2ccccc12", "growth": "87.4%"}
{"smiles": "N#Cc1c(N)nc2c(c1N)C(c1ccc(Cl)cc1)C1=C(CCCC1=O)N2c1sc2c(c1C#N)CCCC2", "note": "(stereo not given)", "growth": "91.2%"}
{"smiles": "c1ccc([Se]CCCN2CCN(CCC[Se]c3ccccc3)CC2)cc1", "growth": "106%"}
{"smiles": "CC1CCC(C(C)C)C(NN)C1", "note": "(stereo not given)", "growth": "106%"}
{"smiles": "Cc1cn(C2CC(N=[N+]=[N-])C(COP(=O)(O)OP(=O)(O)OP(=O)(O)O)O2)c(=O)[nH]c1=O", "note": "(stereo not given)", "growth": "94.7%"}
{"smiles": "Oc1ccc(Cl)cc1Sc1cc(Cl)ccc1O", "growth": "93.3%"}
{"smiles": "O=C(Nc1ccc(-n2ccc3c(NC(=O)c4ccccc4)ncnc32)cc1)Nc1ccc(Cl)c(C(F)(F)F)c1", "growth": "-28.2% (active)"}
{"smiles": "COc1ccc(-c2nn(-c3ccc(NC(=O)Nc4ccc(Cl)c(C(F)(F)F)c4)cc3)cc2-c2ccncc2)cc1Cl", "growth": "6.3% (active)"}
{"smiles": "C#CC(=O)/C=C/CCCCCCC#CC(=O)CCC(=O)C#CCCCCCC/C=C/C(=O)C#C", "growth": "15%"}
{"smiles": "COc1ccc(-c2ccc(NC(=O)Nc3cccc(C(F)(F)F)c3)c(C)n2)cc1", "growth": "47.6%"}
{"smiles": "COc1ccc(/C(=C/c2cc(OC)c(OC)c(OC)c2)[N+](=O)[O-])cc1", "growth": "24.1%"}
{"smiles": "C#C[C@@]1(O)[C@@H](CO)O[C@@H](n2cc(C(F)(F)F)c3c(N)ncnc32)[C@@H]1O", "growth": "2.72% (active)"}
{"smiles": "Cc1cc(NC(=O)c2cccc(C(F)(F)F)c2)ccc1-n1ccc2c(NC(=O)c3ccccc3)nccc21", "growth": "94.6%"}
{"smiles": "O=C(Nc1ccc(-n2ccc3c(NC(=O)c4ccccc4)nccc32)cc1)c1ccc(Cl)c(C(F)(F)F)c1", "growth": "64%"}
{"smiles": "O=[N+]([O-])c1ccccc1NC1c2ccccc2Oc2ccccc21", "growth": "79.1%"}
{"smiles": "CC1CCc2cc(F)cc3c(=O)c(C(=O)O)cn1c23", "note": "(stereo not given)", "growth": "91.5%"}
{"smiles": "O=C(O)c1ccc(-c2nn(-c3ccc(C(=O)O)cc3)cc2/C=N/Nc2c(F)c(F)cc(F)c2F)cc1", "growth": "96%"}
{"smiles": "Nc1ccc(S(=O)(=O)Nc2cc(I)cc(I)c2)cc1", "growth": "93.6%"}
{"smiles": "COc1ccc(-c2nnc(SCC(=O)Nc3ccc(C(=O)/C=C/c4ccc(Cl)cc4)cc3)o2)cc1OC", "growth": "79%"}
{"smiles": "Cc1ccc(-c2cc(-c3nnc(SCC(=O)c4ccccc4)o3)c3ccccc3n2)cc1", "growth": "97.1%"}
{"smiles": "CC[C@@]1(O)C(=O)OCc2c1cc1n(c2=O)Cc2c-1nc1ccccc1c2/C=N/OC(C)(C)C", "growth": "-4.17% (active)"}
{"smiles": "COc1cc([C@@H]2c3cc4c(cc3C(OC3O[C@@H]5COC(C)O[C@H]5[C@H](O)[C@H]3O)C3COC(=O)[C@@H]32)OCO4)cc(OC)c1O", "note": "(stereo not given in full)", "growth": "14.3%"}
{"smiles": "COc1ccc(CNc2nc3ccccc3c3c(=O)c4ccccc4sc23)cc1OC", "growth": "80.9%"}
{"smiles": "C=CC(=O)NC(=O)Nc1ccccc1Cl", "growth": "103%"}
{"smiles": "COc1ccc(/C=C/C(=O)c2ccc(Oc3ncnc4ccccc34)cc2)cc1OC", "growth": "81.9%"}
